The source of these data is PubChem BioAssay (NCI).

Among the test systems are NCI-H23 lung; NCI-H226 lung; NCI-H322M lung; HOP-62 NSCLC; NCI-H460 lung; HOP-92 NSCLC; NCI-H522 lung; A549/ATCC NSCLC; 786-0 renal; COLO 205 colon; DU-145 prostate; K-562 leukemia; MALME-3M melanoma; MDA-MB-231 breast; RXF 393 renal; SF-268 CNS; SF-295 CNS; SF-539 CNS; UACC-257 melanoma; M14 melanoma.
What all share (assay): NCI-60 one-dose screen, 48 h (100 = growth as untreated, 0 = no growth, -100 = all killed)
What all share (details): 10 µM unless noted

Compounds without any hit were thinned out: in the full panel of roughly 83,000, 20% have a hit.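 Method: cells in 96-well plates; compound added at one concentration; 48 h incubation; percent growth measured; values under 10 scored active.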 Values without a mark were called inactive. Calls of active or inactive are those of the source.

For the compound `COc1ccc(C2[C@@H](c3ccccc3)C(=O)N2c2cc(OC)c(OC)c(OC)c2)cc1F` (stereo not given in full), the growth with NCI-H23 lung is 25.3%; in the experiment with NCI-H226 lung it was 66.6%; with NCI-H322M lung it was 38.2%; with HOP-62 NSCLC, 19.1%; with NCI-H460 lung it was 5.92% (active); in the experiment with HOP-92 NSCLC, 28.1%. Also, the growth in the experiment on NCI-H522 lung is -34.2% (active); in the experiment on A549/ATCC NSCLC, 8.88% (active); in the experiment on 786-0 renal it was 13.9%; with COLO 205 colon, -48.2% (active); with DU-145 prostate it was 11%; in the experiment with K-562 leukemia, 5.35% (active). Besides, the growth with MALME-3M melanoma was 69.1%; in the experiment with MDA-MB-231 breast it was 32.3%; in the experiment with RXF 393 renal, 13.5%; in the experiment on SF-268 CNS it was 31.5%; in the experiment with SF-295 CNS, 0.875% (active); with SF-539 CNS, 14.8%. In addition, the growth in the experiment with UACC-257 melanoma is 20.8%; with M14 melanoma, 4.59% (active).
Regarding `CNC(=O)c1cc(Oc2ccc3c(c2)sc2nc(-c4ccc(NC(=O)[C@@H](NC(=O)OC)C(C)C)cc4)cn23)ccn1`, the growth is 77.6% in the experiment on NCI-H23 lung; 56.9% with NCI-H226 lung; 107% with NCI-H322M lung; 82.5% with HOP-62 NSCLC; 87.6% with NCI-H460 lung; 61.7% in the experiment with HOP-92 NSCLC. Besides, the growth with NCI-H522 lung was 43.6%; in the experiment with A549/ATCC NSCLC, 80.8%; in the experiment with 786-0 renal, 87.4%; in the experiment on COLO 205 colon, 63.9%; in the experiment on DU-145 prostate, 84.8%; in the experiment with K-562 leukemia, 47.3%. In addition, the growth in the experiment with MALME-3M melanoma was 49.4%; with MDA-MB-231 breast it was 71.9%; in the experiment with RXF 393 renal, 85.3%; in the experiment on SF-268 CNS it was 82.5%; in the experiment on SF-295 CNS it was 68.7%; in the experiment with SF-539 CNS, 88.2%. Also, the growth in the experiment with UACC-257 melanoma is 59.5%; in the experiment with M14 melanoma, 64.1%.
Consider `O=C(/C=C/C12c3ccccc3C(c3ccccc31)C1C(=O)NC(=O)C12)c1ccc(Cl)cc1Cl` (stereo not given), for which the growth was 32.9% in the experiment on NCI-H23 lung; 78.7% in the experiment on NCI-H226 lung; 41.4% with NCI-H322M lung; 21% in the experiment on HOP-62 NSCLC; 8.61% (active) in the experiment with NCI-H460 lung; 37.6% with HOP-92 NSCLC. For the same compound, the growth was 9.1% (active) with NCI-H522 lung; 37.4% with A549/ATCC NSCLC; 19.1% in the experiment on 786-0 renal; -8.3% (active) in the experiment with COLO 205 colon; 23% in the experiment with DU-145 prostate; 7.41% (active) in the experiment with K-562 leukemia. Also, the growth with MALME-3M melanoma is 48.2%; in the experiment on MDA-MB-231 breast it was 19.3%; in the experiment with RXF 393 renal, -4.59% (active); in the experiment on SF-268 CNS, 33.3%; in the experiment with SF-295 CNS, 40.8%; in the experiment on SF-539 CNS, 39.4%. Also, the figures for the growth in the experiment on UACC-257 melanoma and in the experiment with M14 melanoma were 41% and 24.4%, respectively.
Regarding `COc1ccc(C(=O)/C=C/c2ccccc2)cc1S(N)(=O)=O`, the growth in the experiment on NCI-H23 lung was 79.6%; in the experiment on NCI-H226 lung, 82.5%; in the experiment with NCI-H322M lung, 71.4%; in the experiment on HOP-62 NSCLC, 86.9%; in the experiment with NCI-H460 lung, 53.6%; in the experiment with HOP-92 NSCLC it was 95.7%. For the same compound, the growth in the experiment with NCI-H522 lung is 76%; in the experiment on A549/ATCC NSCLC it was 65.7%; in the experiment on 786-0 renal it was 64.6%; in the experiment on COLO 205 colon it was 98.2%; in the experiment on DU-145 prostate, 41.7%; with K-562 leukemia, 7.9% (active). Also, the growth in the experiment on MALME-3M melanoma is 93.6%; with MDA-MB-231 breast it was 71.5%; in the experiment on RXF 393 renal, 80.6%; with SF-268 CNS it was 63.3%; in the experiment on SF-295 CNS, 91.1%; with SF-539 CNS, 60.2%. In addition, the growth was 90.9% with UACC-257 melanoma and 82.8% in the experiment with M14 melanoma.
Consider `Cn1c(=O)[nH]c(=O)c2nc3c(nc21)-c1ccccc1C3=O`, for which the growth is 95.6% in the experiment on NCI-H23 lung; 92.2% with NCI-H226 lung; 102% in the experiment with NCI-H322M lung; 94.3% in the experiment on HOP-62 NSCLC; 102% in the experiment on NCI-H460 lung; 100% with HOP-92 NSCLC. The growth with NCI-H522 lung was 96.4%; in the experiment on A549/ATCC NSCLC, 106%; with 786-0 renal, 101%; with COLO 205 colon, 114%; in the experiment on DU-145 prostate, 104%; with K-562 leukemia, 99%. Moreover, the growth with MALME-3M melanoma is 102%; in the experiment with MDA-MB-231 breast, 101%; in the experiment on RXF 393 renal, 99.3%; in the experiment on SF-268 CNS it was 99.3%; with SF-295 CNS, 97.7%; in the experiment on SF-539 CNS it was 95.8%. Further, the growth was 102% in the experiment on UACC-257 melanoma and 99.4% in the experiment with M14 melanoma.
As for `CCOC(=O)C1=C(CC(O)c2ccc(OC)cc2OC)NC(=O)NC1c1ccccc1` (stereo not given), the growth in the experiment on NCI-H23 lung is 103%; with NCI-H226 lung, 100%; in the experiment on NCI-H322M lung it was 104%; in the experiment with HOP-62 NSCLC, 97.8%; in the experiment on NCI-H460 lung, 113%; in the experiment with HOP-92 NSCLC it was 82.5%. Also, the growth in the experiment with NCI-H522 lung was 98.5%; in the experiment with A549/ATCC NSCLC, 107%; in the experiment with 786-0 renal, 102%; in the experiment on COLO 205 colon, 126%; in the experiment with DU-145 prostate, 110%; in the experiment with K-562 leukemia, 56.1%. The growth with MALME-3M melanoma was 93.8%; in the experiment on MDA-MB-231 breast, 99.4%; with RXF 393 renal it was 120%; in the experiment on SF-268 CNS, 109%; in the experiment with SF-295 CNS it was 109%; with SF-539 CNS it was 95.1%. For the same compound, the figures for the growth with UACC-257 melanoma and in the experiment with M14 melanoma were 102% and 109%, respectively.
As to `COc1cc(Cc2cc(OC)c(O)c(OC)c2)cc(OC)c1O`, the growth is 87.6% in the experiment on NCI-H23 lung; 106% in the experiment on NCI-H226 lung; 94.2% with NCI-H322M lung; 88.9% in the experiment with HOP-62 NSCLC; 99.1% with NCI-H460 lung; 89.6% with HOP-92 NSCLC. The growth is 56.5% with NCI-H522 lung; 84.1% with A549/ATCC NSCLC; 107% in the experiment with 786-0 renal; 109% in the experiment with COLO 205 colon; 117% with DU-145 prostate; 20.1% in the experiment with K-562 leukemia. In addition, the growth with MALME-3M melanoma is 86%; in the experiment on MDA-MB-231 breast it was 95.2%; in the experiment on RXF 393 renal it was 86.3%; in the experiment on SF-268 CNS, 105%; with SF-295 CNS it was 62.2%; in the experiment on SF-539 CNS it was 101%. Besides, the growth is 89.3% in the experiment on UACC-257 melanoma and 75.3% in the experiment on M14 melanoma.
`C=C(C)[C@@H]1CC[C@]2(CO)CC[C@]3(C)[C@H](CC[C@@H]4[C@@](C)(CCCN)[C@H](C(=C)C)CC[C@]43C)[C@@H]12`: the growth with NCI-H23 lung was -70.1% (active); in the experiment with NCI-H226 lung it was 13.1%; in the experiment on NCI-H322M lung, -53.9% (active); in the experiment with HOP-62 NSCLC, -62.8% (active); in the experiment on NCI-H460 lung, -93.8% (active); in the experiment on HOP-92 NSCLC it was -41% (active). For the same compound, the growth in the experiment on NCI-H522 lung was -48.6% (active); in the experiment on A549/ATCC NSCLC, -68.8% (active); in the experiment on 786-0 renal, -98.5% (active); in the experiment on COLO 205 colon, -58% (active); in the experiment on DU-145 prostate, -44.8% (active); with K-562 leukemia it was -5.14% (active). Besides, the growth in the experiment on MALME-3M melanoma is -94.7% (active); in the experiment with MDA-MB-231 breast it was -96.3% (active); in the experiment on RXF 393 renal, -85.3% (active); in the experiment on SF-268 CNS it was -41.9% (active); in the experiment on SF-295 CNS, -75.5% (active); in the experiment on SF-539 CNS it was -97.1% (active). Further, the results for the growth in the experiment with UACC-257 melanoma and with M14 melanoma were -78.9% (active) and -74.9% (active), respectively.
